We go through 40 molecules from PubChem BioAssay (NCI).

The panel holds about 83,000 compounds, 20% with a hit somewhere; the sample as a whole holds those more often.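 Single-concentration screen, 48 h exposure, 96-well plates. Endpoint: percent growth. Below 10 = active.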 Active and inactive are the calls of the source.

For the test, the system named is M14 melanoma. Put plainly: NCI-60 one-dose screen, 48 h (100 = growth as untreated, 0 = no growth, -100 = all killed). As to conditions: 10 µM unless noted. How it is done: Growth inhibition of the M14 human tumor cell line is measured as a screen for anti-cancer activity. Cells are grown in 96 well plates and exposed to the test compound for 48 hours. Compounds are tested at a single concentration, which is 10^-5 M for most compounds. The reported endpoint is percent growth (GI% or GIPRCNT), where numbers from 0 - 100% represent growth inhibition, and numbers from -100% - 0 represent cell death. For example, a value of 40 represents 60% growth inhibition. A value of 0 means no net growth occurred over the course of the experiment. A value of -40 indicates 40% of cells at the beginning of the experiment died by the end of the experiment. A value of -100 means all cells are dead at the end of the experiment.
NCI-60 Human Tumor Cell Lines Screen was performed using the standard one-dose NCI protocol, which is described in more detail at https://dtp.cancer.gov/discovery_development/nci-60/default.htm.
Compounds with GIPRCNT values below 10 were considered active. Activity score was based on GIPRCNT using the following formula: […]
Score is 0 for GIPRCNT values of 100 or above, 50 for GIPRCNT values of 0, and 100 for GIPRCNT values of -100.
Turning to `CN1CCN(Cc2ccc(NC(=O)c3cncc(C#Cc4cnc5[nH]ncc5c4)c3)cc2C(F)(F)F)CC1`, the growth is 8.74% (active).
Then `CN(C)CCCOc1c2ccc(Cl)cc2nc2c1oc1ccc(Cl)cc12`, with -49.5% (active); and `COc1ccc(NC(=O)c2sc3nc(-c4cnccn4)cc(-c4cccs4)c3c2N)cc1`, with 81.2% (inactive); and `N#Cc1ccc(/C=N/NC(=O)c2[nH]c3ccc(Br)cc3c2-c2ccccc2)s1`, with 9% (active).
The value for `COc1ccc(-n2c(SCC(=O)Nc3ccc(-c4nc5ccccc5[nH]4)cc3)nc3ccccc3c2=O)cc1` was -26.7% (active); that for `O=C(CN1C(=O)/C(=C/c2ccccc2)SC1=S)N1CCOCC1` was 88.5% (inactive).
Turning to `Clc1ccc2c(NCCCn3ccnc3)c3oc4ccc(Cl)cc4c3nc2c1`, the growth is 105% (inactive).
Then `CCCSc1nc(Nc2ccc(/C(C)=N\NC(N)=S)cc2)c(C#N)c(-c2ccc(OC)cc2)n1`, with 79.5% (inactive); and `COc1cc(-c2nc3ccc(-c4nnc(SCC(=O)Nc5ccc(C(C)=O)cc5)o4)cc3[nH]2)cc(OC)c1OC`, with 105% (inactive).
The value for `Cc1cc2nc3c4cc(Cl)ccc4n(CC(=O)NCCN(C)C)c3nc2cc1C` was -88.7% (active); that for `CC1=C(C)C(=O)C(Nc2cccc(C(F)(F)F)c2)=C(Cl)C1=O` was 85.2% (inactive).
Then `COc1ccc(NC2=C(Cl)C(=O)C(C)=C(C)C2=O)cc1OC`, with 95.7% (inactive).
In the case of `COc1ccc(/C=N/Nc2ccnc3cc(Cl)ccc23)cc1Cl`, the growth was -84.5% (active).
As for `NS(=O)(=O)c1ccc(Nc2nc(SCC(=O)c3ccc(Cl)cc3)nc3ccccc23)cc1`, the growth was 97% (inactive).
Then `C#Cc1nc(C2=C(C)C(OC(C)=O)/C(=N/OC(C)=O)C2)cs1` (stereo not given), with 69.2% (inactive); and `COc1ccc(-c2cc(C(=O)N=Nc3c(O)[nH]c4ccccc34)c3ccccc3n2)cc1OC`, with 95.6% (inactive).
The value for `Clc1ccc2c(NCCCN3CCOCC3)c3oc4ccc(Cl)cc4c3nc2c1` was 97.5% (inactive); that for `CN(C)S(=O)(=O)c1oc(-c2ccccc2)nc1C#N` was 27.5% (inactive).
The value for `O=C1[C@H]2Cc3c([nH]c4ccccc34)[C@@H](c3ccc(Br)cc3)N2C(=O)CN1C1CCN(Cc2ccccc2)CC1` was 35.8% (inactive).
`CC(=O)Oc1ccccc1C(=O)Nc1ccc(C(=O)/C=C/c2ccncc2)cc1`: the growth is 30.3% (inactive).
`O=C1c2c(c3c4cccnc4[nH]c3c3ccc4ccccc4c23)C(=O)N1CCO`: the growth is 86.1% (inactive).
The value for `COC1CCN(Cc2ccc3c(NNC(=O)c4cnccn4)nc4cc(F)ccc4n23)C1` (stereo not given) was 3.22% (active).
With `Nc1cc(-c2c[nH]c3ccc(Cl)cc23)nc2cc(-c3c[nH]c4ccc(Cl)cc34)nn12`, the growth is 48.6% (inactive).
The value for `OC1CCN(CCCOc2c3ccc(Cl)cc3nc3c2oc2ccc(Cl)cc23)CC1` was -93.8% (active); that for `COc1ccc(-c2nn3c(-c4ccccc4F)nnc3s2)cc1` was 34.8% (inactive).
The value for `COc1cc(-c2nc3ccc(-c4nnc(SCC(=O)Nc5ccc(C(=O)/C=C/c6ccc(Cl)cc6)cc5)o4)cc3[nH]2)cc(OC)c1OC` was 105% (inactive); that for `Nc1cc(-c2c[nH]c3ccc(F)cc23)nc2cc(-c3c[nH]c4ccc(F)cc34)nn12` was 79.3% (inactive); that for `c1ccc(CNc2ncnc3ccc(-c4cnc5[nH]ncc5c4)cc23)cc1` was 94.8% (inactive).
Then `CC(C)(C)Nc1nc2c(OCCc3ccccc3)cccn2c1-c1ccc(O)cc1`, with 63.1% (inactive); and `O=[N+]([O-])c1ccc(O)c2ncccc12`, with 31.9% (inactive).
`OC1CCN(CCCOc2c3ccc(Cl)cc3nc3c2oc2ccccc23)CC1`: the growth is -84.2% (active).
The value for `COc1ccc(-c2nc3ccc(-c4nnc(SCC(=O)Nc5ccc(C(C)=O)cc5)o4)cc3[nH]2)cc1` was 91.9% (inactive).
The value for `CC(C)(O)c1cncc(-c2ccc3ncnc(N4CCc5cc(F)c(Cl)cc54)c3c2)c1` was 32.2% (inactive).
On to `O=C(O)CCCCCN1C(=O)/C(=C/c2ccc(O)c(O)c2)SC1=S`, for which the growth is 106% (inactive).
The value for `NC(=O)c1cc(-c2ccc3ncnc(N4CCc5cc(F)c(Cl)cc54)c3c2)cnc1N` was 38.3% (inactive); that for `COc1ccc([C@@H]2c3[nH]c4ccccc4c3CC3C(=O)N(C4CCN(Cc5c(F)cccc5F)CC4)CC(=O)N32)c(OC)c1` (stereo not given in full) was 26.4% [5.26 µM] (inactive); that for `COc1ccc(C(=O)/C=C/c2ccc(Oc3nc(NCCO)nc(N4CCOCC4)n3)c(OC)c2)cc1` was 86.8% (inactive).
Then `NC(=O)c1c(NC(=O)c2ccc(C3CCCCC3)cc2)sc2c1CCC(=O)C2`, with 18% (inactive); and `COC(=O)C1CCCN(S(=O)(=O)/N=C2\NC(=O)NC2=C(Cl)Cl)C1` (stereo not given), with 99.3% (inactive); and `Fc1ccc(-c2cc3nc(C(Cl)Cl)nc(-c4ccccc4)n3n2)cc1`, with 26.9% (inactive).
